# Where “and” joins values, the source holds several entries; their conditions need not be identical. Equal values may be shown once. Inconclusive results are not listed. A call without a number means that no potency is given here. Some structures have more than one record in an assay (separate samples or runs), and their calls can disagree. Calls of active or inactive are those of the source. Unless noted, the call rests on the fitted dose curve; in most records, active means well fitted curve in the direction sought with a large enough effect; inconclusive means small, poorly fitted or top-dose-only effect, or another doubt; inactive means no such curve, though single readings can be large; an effect the other way counts as inactive or inconclusive.
# Legend:
# [1] = target: Alpha-galactosidase (Coffea arabica) (UniProt Q42656); experiment: Counterscreen for Glucocerebrosidase Inhibitors: qHTS Assay for Coffee Bean alpha-Galactosidase at pH 4.5 (AID 957); further: series mostly up to about 77 µM
# Outline: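 AC50 values derive from Hill-equation modeling of concentration-response data, normalized to no-enzyme and full-activity controls. The pH 4.5 citrate assay used 2 nM coffee bean enzyme and 80 uM fluorogenic substrate for 20 min.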
# [2] = target: Pyruvate kinase PKM (Homo sapiens) (UniProt P14618); experiment: qHTS Assay for Activators of Human Muscle Pyruvate Kinase (AID 954; active means well fitted curve in the direction sought with a large enough effect, not every such curve was filed as active)
# Outline: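 Reaction: 0.1 nM purified PKM2 with 0.5 mM phosphoenolpyruvate and 0.1 mM ADP, room temperature, 1 h. Readout: luciferase-based ATP luminescence after stop reagent. Activators judged against a 0.3 nM enzyme column.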
# [3] = MultiTox-Fluor Cytotoxicity Assay - LYMP1-002 - Live Cells (AID 955);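 further: cells exposed to compound for 16 hours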; further: potency means the concentration at half of the fitted maximal effect
# Outline: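 Cytotoxicity in the human lymphoblastoid line LYMP1-002 is measured as loss of live-cell protease activity after 16 h treatment in complete culture medium. AC50 is derived from Hill-equation fits of qHTS concentration-response data.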
# [4] = MultiTox-Fluor Cytotoxicity Assay - LYMP1-003 - Dead Cells (AID 961);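 further: cells exposed to compound for 16 h at 37 °C; nearly all actives have a fitted effect of over 70% in size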; further: potency means the concentration at half of the fitted maximal effect
# Outline: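 LYMP1-003 lymphoblastoid, 2500 cells/well, 5 hr settle then 16 hr cpd at 37 C; MultiTox-Fluor reagent 60 min RT; Ex/Em 485/520 dead-cell signal; norm. DMSO = 0%, 15 uM tetraoctylammonium bromide = 100%; Hill AC50.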
# [5] = Cell Viability - LYMP1-003 - Assay at 24 hr (AID 963); further: potency means the concentration at half of the fitted maximal effect
# Outline: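 Acute toxicity in LYMP1-003 lymphoblastoid cells: 24 hr compound treatment at 37 C, ATP measured with CellTiter-Glo after 30 min at room temperature. AC50 derived by fitting the Hill equation to qHTS titrations.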
# [6] = Cell Viability - LYMP1-003 - Assay at 40 hr (AID 964); further: nearly all actives have a fitted effect of over 60% in size; further: potency means the concentration at half of the fitted maximal effect
# Outline: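 This qHTS cytotoxicity screen treats human lymphoblastoid cells (LYMP1-003) with compounds for 40 hr and quantifies cellular ATP via luciferase luminescence.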
# [7] = Cell Viability - LYMP2-003 (AID 965);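 further: cells exposed to compounds for 24 h before reading; nearly all actives have a fitted effect of over 50% in size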; further: potency means the concentration at half of the fitted maximal effect
# Outline: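 CellTiter-Glo luminescence quantified ATP loss after 24 h compound treatment of LYMP2-003 lymphoblastoid cells at 37 C. Titration series were fitted with the standard Hill equation to give AC50.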
# [8] = Cell Viability - LYMP2-004 (AID 966); further: nearly all actives have a fitted effect of over 65% in size; further: potency means the concentration at half of the fitted maximal effect
# Outline: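 Acute toxicity is scored as a concentration-dependent drop in intracellular ATP, quantified by luciferase luminescence, in human lymphoblastoid cells exposed to compound for 24 hr. AC50 derives from Hill-equation modelling.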
# [9] = Cell Viability - LYMP2-017 (AID 972);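 further: cells exposed to compound for 24 hours at 37 °C; nearly all actives have a fitted effect of over 55% in size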; further: potency means the concentration at half of the fitted maximal effect
# Outline: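 Steps: plate 2500 lymphoblastoid cells per well; incubate 5 hr at 37 C; add compound across a concentration series and incubate 24 hr at 37 C; add CellTiter-Glo and read luminescence after 30 min at room temperature; fit Hill curves for AC50.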
# [10] = Cell Viability - LYMP2-019 (AID 973); further: nearly all actives have a fitted effect of over 55% in size; further: potency means the concentration at half of the fitted maximal effect
# Outline: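 Cells plated at 2500/well and allowed 5 hr at 37 C before compound addition. After 24 hr incubation, CellTiter-Glo reagent was added, plates sat 30 min at room temperature, and luminescence was recorded.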
# [11] = Cell Viability - LYMP1-002 - Assay at 16 hr (AID 948); further: potency means the concentration at half of the fitted maximal effect
# Outline: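 ATP luminescence (CellTiter-Glo) was measured after 16 hr compound exposure at 37 C of 2500 lymphoblastoid LYMP1-002 cells per well. Concentration-response curves were fitted with the Hill equation to give AC50.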
# [12] = MultiTox-Fluor Cytotoxicity Assay - LYMP1-003 - Live Cells (AID 962);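 further: cells exposed to compound for 16 hours at 37 °C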; further: potency means the concentration at half of the fitted maximal effect
# Outline: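 Cells plated at 2500 per well and incubated 5 hr; compounds added and incubated 16 hr at 37 C; MultiTox-Fluor reagent added for 60 min at room temperature; fluorescence of liberated AFC measured at 405/510 nm.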
# [13] = Cell Viability - LYMP2-009 (AID 968); further: nearly all actives have a fitted effect of over 55% in size; further: potency means the concentration at half of the fitted maximal effect
# [14] = Cell Viability - LYMP2-011 (AID 969); further: nearly all actives have a fitted effect of over 60% in size; further: potency means the concentration at half of the fitted maximal effect
# Outline: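 Acute toxicity is scored as a concentration-dependent drop in intracellular ATP of a human lymphoblastoid line after 24 hr treatment. Values are AC50s modeled with the Hill equation.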
# [15] = Cell Viability - LYMP2-013 (AID 970); further: nearly all actives have a fitted effect of over 55% in size; further: potency means the concentration at half of the fitted maximal effect
# Outline: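 Acute toxicity was measured in human lymphoblastoid cells (2500/well) exposed to compound titrations for 24 hr, with ATP luminescence (CellTiter-Glo) as read-out and AC50 fitted by Hill equation.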
# [16] = Cell Viability - LYMP2-015 (AID 971); further: nearly all actives have a fitted effect of over 55% in size; further: potency means the concentration at half of the fitted maximal effect
# Outline: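 Acute toxicity was scored as a concentration-dependent drop in intracellular ATP in lymphoblastoid cells after 24 hr compound exposure in complete medium. Detection used CellTiter-Glo luciferase luminescence.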
# [17] = Cell Viability - LYMP2-021 (AID 974); further: potency means the concentration at half of the fitted maximal effect
# Outline: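 Concentration-response cytotoxicity in a human lymphoblastoid line: 24 hr treatment at 37 C in complete culture medium, tetraoctylammonium bromide as positive control, luminescent ATP quantitation as viability measure.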
# [18] = Cell Viability - LYMP2-023 (AID 975); further: potency means the concentration at half of the fitted maximal effect
# Outline: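 Concentration-dependent drop in intracellular ATP measures acute cytotoxicity in a human lymphoblastoid line treated for 24 hours in complete culture medium. AC50 values are taken from Hill-equation fits of qHTS data.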
# [19] = MultiTox-Fluor Cytotoxicity Assay - LYMP1-002 - Dead Cells (AID 960); further: nearly all actives have a fitted effect of over 60% in size; further: potency means the concentration at half of the fitted maximal effect
# Outline: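 Acute cytotoxicity in a human lymphoblastoid line is scored as rising dead-cell protease signal after 16 hr exposure at 37 C, measured fluorometrically (485/520).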
# [20] = Cell Viability - LYMP2-005 (AID 967); further: potency means the concentration at half of the fitted maximal effect
# Outline: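 LYMP2-005 human lymphoblastoid cells (2500/well) were treated with compounds for 24 h at 37 C. Intracellular ATP was then measured by CellTiter-Glo luminescence after 30 min at room temperature. AC50 values came from Hill-equation fits of qHTS concentration-response data.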
# Alpha-galactosidase (Coffea arabica), sequence (Q42656 whole entry, looked up): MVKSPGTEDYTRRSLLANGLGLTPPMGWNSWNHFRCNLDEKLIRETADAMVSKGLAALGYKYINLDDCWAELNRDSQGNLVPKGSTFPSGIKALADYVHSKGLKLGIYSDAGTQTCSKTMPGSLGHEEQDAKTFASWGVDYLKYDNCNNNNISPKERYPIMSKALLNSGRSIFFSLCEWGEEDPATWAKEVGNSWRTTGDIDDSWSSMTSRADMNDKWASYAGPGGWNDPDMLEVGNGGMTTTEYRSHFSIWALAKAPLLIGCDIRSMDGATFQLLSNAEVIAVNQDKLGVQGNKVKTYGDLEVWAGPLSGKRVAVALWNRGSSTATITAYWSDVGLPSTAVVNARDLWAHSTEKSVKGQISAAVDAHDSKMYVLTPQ
# Pyruvate kinase PKM (Homo sapiens), sequence (P14618 whole entry, looked up): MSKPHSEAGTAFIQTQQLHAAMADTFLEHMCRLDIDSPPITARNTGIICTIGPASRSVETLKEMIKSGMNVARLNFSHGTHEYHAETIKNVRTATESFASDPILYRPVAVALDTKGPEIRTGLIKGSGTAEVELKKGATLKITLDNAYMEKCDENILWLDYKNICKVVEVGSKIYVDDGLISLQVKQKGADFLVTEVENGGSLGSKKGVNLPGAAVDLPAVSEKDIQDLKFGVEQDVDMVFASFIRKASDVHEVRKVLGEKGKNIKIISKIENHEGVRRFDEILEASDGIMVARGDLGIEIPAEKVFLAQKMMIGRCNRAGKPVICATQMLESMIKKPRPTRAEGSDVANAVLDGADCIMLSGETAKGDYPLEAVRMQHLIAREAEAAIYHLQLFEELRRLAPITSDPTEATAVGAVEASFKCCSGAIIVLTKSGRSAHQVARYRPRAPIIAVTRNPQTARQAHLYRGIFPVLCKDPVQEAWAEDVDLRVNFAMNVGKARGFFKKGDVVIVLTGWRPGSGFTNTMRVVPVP
compound,measurement,setting,value
O=c1[nH]c2ccccc2n1CCCN1CCN(C(c2ccccc2)c2ccccc2)CC1,outcome,[1],inactive
COc1ccc(C(=O)N2CCCC2=O)cc1,outcome,[2],inactive
same,outcome,[1],inactive
NC(=O)CN1CCCC1=O,outcome,[2],inactive
same,outcome,[1],inactive
O=C(O)CCc1nc(-c2ccccc2)c(-c2ccccc2)o1,outcome,[1],inactive
Cn1cnc2c1c(=O)[nH]c(=O)n2C,outcome,[1],inactive
CCc1cccc(N(C)C(N)=Nc2cccc3ccccc23)c1,outcome,[1],inactive
CCCCCCCCC(=O)NCc1ccc(O)c(OC)c1,outcome,[2],inactive
same,outcome,[1],inactive
O=C1CC2(CCCC2)CC(=O)N1CCCCN1CCN(c2ncccn2)CC1,outcome,[1],inactive
COc1ccccc1N1CCN(CCCNc2cc(=O)n(C)c(=O)n2C)CC1,outcome,[1],inactive
c1ccc2nc(N3CCNCC3)ccc2c1,outcome,[2],inactive
same,outcome,[1],inactive
C#CCN(C)Cc1ccccc1,outcome,[1],inactive
N[C@@H](Cc1c[nH]c2ccc(O)cc12)C(=O)O,outcome,[1],inactive
COC(=O)C1=C(C)NC(C)=C(C(=O)OC)C1c1ccccc1[N+](=O)[O-],Potency,[3],31.6 µM (active)
same,outcome,[1],inactive
same,Potency,[4],50.1 µM (active)
same,Potency,[5],50.1 µM (active)
same,Potency,[6],39.8 µM (active)
same,Potency,[7],50.1 µM (active)
same,Potency,[8],31.6 µM (active)
same,Potency,[9],50.1 µM (active)
same,Potency,[10],79.4 µM (active)
NCCc1cnc[nH]1,outcome,[1],inactive
CSc1ccc(C(=O)c2[nH]c(=O)[nH]c2C)cc1,outcome,[1],inactive
CN(C)CCN(Cc1cccs1)c1ccccn1,outcome,[1],inactive
CCCCCCCCCCCC[N+](C)(C)CCOc1ccccc1,Potency,[11],15.8 µM (active)
same,Potency,[3],10 µM (active)
same,Potency,[4],12.6 µM (active)
same,Potency,[12],31.6 µM (active)
same,Potency,[5],12.6 µM (active)
same,Potency,[6],31.6 µM (active)
same,Potency,[7],50.1 µM (active)
same,Potency,[13],31.6 µM (active)
same,Potency,[14],39.8 µM (active)
same,Potency,[15],31.6 µM (active)
same,Potency,[16],31.6 µM (active)
same,Potency,[9],39.8 µM (active)
same,Potency,[10],39.8 µM (active)
same,Potency,[17],39.8 µM (active)
same,Potency,[18],50.1 µM (active)
Oc1c(Br)cc(Br)cc1Br,Potency,[11],inactive
same,Potency,[3],inactive
same,Potency,[19],inactive
same,Potency,[4],inactive
same,Potency,[12],inactive
same,Potency,[5],inactive
same,Potency,[6],inactive
same,Potency,[7],inactive
same,Potency,[8],inactive
same,Potency,[20],inactive
same,Potency,[13],inactive
same,Potency,[14],inactive
same,Potency,[15],inactive
same,Potency,[16],inactive
same,Potency,[9],inactive
same,Potency,[10],inactive
same,Potency,[17],inactive
same,Potency,[18],inactive
CN(C)C(=S)SSC(=S)N(C)C,Potency,[11],20 µM (active)
same,Potency,[3],10 µM (active)
same,Potency,[4],12.6 µM (active)
same,Potency,[12],50.1 µM (active)
same,Potency,[5],15.8 µM (active)
same,Potency,[7],0.251 µM (active)
same,Potency,[8],0.251 µM (active)
same,Potency,[20],0.501 µM (active)
same,Potency,[13],0.199 µM (active)
same,Potency,[14],0.316 µM (active)
same,Potency,[15],0.398 µM (active)
same,Potency,[16],0.251 µM (active)
same,Potency,[9],0.199 µM (active)
same,Potency,[10],0.199 µM (active)
same,Potency,[17],0.501 µM (active)
same,Potency,[18],0.316 µM (active)
O=C(O)c1nn(Cc2ccc(Cl)cc2Cl)c2ccccc12,outcome,[2],inactive
same,outcome,[1],inactive
C[N+](C)(C)CCCCCCCCCC[N+](C)(C)C,outcome,[1],inactive
CN1[C@@H]2CC[C@H]1CC(OC(=O)c1cc(Cl)cc(Cl)c1)C2 (stereo not given in full),outcome,[2],inactive
same,outcome,[1],inactive
O=C(O)c1cccnc1Nc1cccc(C(F)(F)F)c1,outcome,[1],inactive
Nc1c2c(nc3ccccc13)CCCC2,outcome,[1],inactive
c1cnc(N2CCN(Cc3ccc4c(c3)OCO4)CC2)nc1,outcome,[1],inactive
CCCCC1C(=O)N(c2ccccc2)N(c2ccccc2)C1=O,outcome,[1],inactive
C[n+]1cc2c3c(ccc2c2ccc4cc5c(cc4c21)OCO5)OCO3,outcome,[1],inactive
O=C(CCl)c1ccc(Cl)cc1Cl,Potency,[11],15.8 µM (active)
same,Potency,[3],7.94 µM (active)
same,Potency,[19],7.94 µM (active)
same,Potency,[4],10 µM (active)
same,Potency,[12],15.8 µM (active)
same,Potency,[5],20 µM (active)
same,Potency,[6],20 µM (active)
same,Potency,[7],10 µM (active)
same,Potency,[8],6.31 µM (active)
same,Potency,[20],10 µM (active)
same,Potency,[13],6.31 µM (active)
same,Potency,[14],6.31 µM (active)
same,Potency,[15],7.94 µM (active)
same,Potency,[16],5.01 µM (active)
same,Potency,[9],3.16 µM (active)
same,Potency,[10],7.94 µM (active)
same,Potency,[17],3.98 µM (active)
same,Potency,[18],6.31 µM (active)
CC1=C(C)C(=O)C(CCCCC#CCCCC#CCO)=C(C)C1=O,outcome,[1],inactive
COP(=O)(OC)OC=C(Cl)Cl,Potency,[11],inactive
same,Potency,[3],inactive
same,Potency,[19],inactive
same,Potency,[12],inactive
same,Potency,[5],inactive
same,Potency,[6],6.31 µM (active) and inactive
same,Potency,[7],inactive
same,Potency,[20],inactive
same,Potency,[13],inactive
same,Potency,[14],inactive
same,Potency,[15],inactive
same,Potency,[16],inactive
same,Potency,[9],inactive
same,Potency,[10],inactive
same,Potency,[17],inactive
same,Potency,[18],inactive
CNC(=O)Oc1cccc2ccccc12,Potency,[11],inactive
same,Potency,[3],inactive
same,Potency,[19],inactive
same,Potency,[4],inactive
same,Potency,[12],inactive
same,Potency,[5],inactive
same,Potency,[7],inactive
same,Potency,[8],inactive
same,Potency,[20],inactive
same,Potency,[13],inactive
same,Potency,[14],inactive
same,Potency,[15],inactive
same,Potency,[16],inactive
same,Potency,[9],inactive
same,Potency,[10],inactive
same,Potency,[17],inactive
same,Potency,[18],inactive
CC(C)(C)c1ccc(C(O)CCCN2CCC(C(O)(c3ccccc3)c3ccccc3)CC2)cc1 (stereo not given),outcome,[1],inactive
COC(=O)C1=CCCN(C)C1,outcome,[2],inactive
same,outcome,[1],inactive
C[C@@H]1C[C@@H]([C@H](O)CC2CC(=O)NC(=O)C2)C(=O)[C@@H](C)C1,Potency,[11],inactive
same,Potency,[3],inactive
same,Potency,[4],50.1 µM (active) and inactive
same,Potency,[5],inactive
same,Potency,[6],2 µM (active) and inactive
same,Potency,[15],2 µM (active)
same,Potency,[16],2 µM (active) and 1 µM (active)
same,Potency,[9],1.58 µM (active)
c1cc(CN2CCCCC2)cc(OCCCNc2nc3ccccc3s2)c1,outcome,[1],inactive
CCN(CC)CC(=O)Nc1c(C)cccc1C,outcome,[1],inactive
C[C@H](N)[C@H](O)c1ccc(O)c(O)c1,outcome,[2],inactive
same,outcome,[1],inactive
CC1(C)[C@@H]2CC[C@@]1(C)C(=O)C2,Potency,[19],inactive
CC[n+]1c(-c2ccccc2)c2cc(N)ccc2c2ccc(N)cc21,Potency,[12],12.6 µM (active)
same,Potency,[5],15.8 µM (active)
same,Potency,[7],31.6 µM (active)
same,Potency,[20],6.31 µM (active)
same,Potency,[13],15.8 µM (active)
same,Potency,[14],12.6 µM (active)
same,Potency,[15],15.8 µM (active)
same,Potency,[16],15.8 µM (active)
same,Potency,[9],15.8 µM (active)
same,Potency,[10],12.6 µM (active)
same,Potency,[17],20 µM (active)
same,Potency,[18],15.8 µM (active)
Oc1ccc(Cl)cc1Sc1cc(Cl)ccc1O,Potency,[13],39.8 µM (active)
same,Potency,[10],39.8 µM (active)
same,Potency,[17],39.8 µM (active)
